Dicer processing – human Dicer pre-microRNA cleavage inhibition. cat-ELCCA pre-miR-21 Dicer processing, chemiluminescence; active compounds read high. z-score at 25 µM. hit rate 6% among 47,000. AID 1347074; in the data active = z-score above about 3, passing the limit was not always enough;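 note: higher signal means more uncleaved substrate so more Dicer inhibition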
Of the large screens only hits and unclear results are named; the others gave an inactive call. Shown is part of a subset that was picked to be rich in hits.

CCCCCCCc1ccc(C(=O)NC(=S)Nc2cccc(C)n2)cc1	none
CN(C(=O)c1ccc2c(c1)CCO2)C(C)(C)C	none
CCCCc1c(C)nc2c(OC)cccc2c1SCCC(=O)O	Dicer processing 3.5
CS(=O)(=O)c1sc(C#N)c2c1C(=O)CC(c1ccccc1)C2 (stereo unspecified)	Dicer processing 5.7
COc1ccc(OC)c([N+](=O)[O-])c1N1CCOCC1	none
Cc1noc(NC(=O)c2ccc(C(F)(F)F)cc2)c1[N+](=O)[O-]	Dicer processing 4.6
COC(=O)c1cnn(-c2ccc(F)cc2F)c1/C=N/NC(=S)Nc1ccc(Cl)cc1	none
Cc1nn(Cc2ccc(C(=O)O)cc2)c(C)c1Cl	none
CSC(=NC(=O)c1c(Cl)cccc1Cl)N1CCOCC1	none
CC1CN(c2nc3ccccc3nc2SCC(=O)N2CCN(C3CCCCC3)CC2)CC(C)O1 (stereo unspecified)	none
CC(C)c1ccc2oc(-c3ccc(NC(=O)c4cncc(Br)c4)cc3)nc2c1	none
O=C(CSc1nc2ccccc2nc1N1CCCC1)N1CCN(C2CCCCC2)CC1	Dicer processing 3.01
CCCc1nnc(N2C(=O)c3oc4ccc(F)cc4c(=O)c3C2c2ccccc2F)s1 (stereo unspecified)	none
CCOC(=O)c1cnc(N2CCOCC2)nc1NC(=O)Nc1ccc(Cl)cc1	none
Cc1ccc(C(=O)/C=C/S/C=C/C(=O)c2ccc(C)cc2)cc1	none
CS(=O)(=O)c1sc(Cl)c(-c2ccc(Cl)cc2)c1C#N	none
COC(=O)c1scc(S(=O)(=O)Cc2cccs2)c1N/N=C(\C#N)S(=O)(=O)c1ccc(Cl)cc1	Dicer processing 5.62
CSc1ccc(/C=N/NC(N)=O)s1	none
O=C(NC(=O)c1c(Cl)cccc1Cl)Oc1ccc(F)cc1F	none
Cc1ccc(S(=O)(=O)N(C)CCO)cc1-c1nnc2c3ccccc3c(C)nn12	none
Cn1nc(-c2ccccc2)cc1NC(=O)Nc1ccc(F)cc1	Dicer processing 3.6
COC(=O)c1cccc(C(=O)Oc2ccc(OC)cc2)n1	none
COCCNC(=O)c1nn2c(c1Cl)NC(c1ccc(Br)cc1)CC2C(F)(F)F (stereo unspecified)	none
Cc1cc(C)n2c(SC(CNS(=O)(=O)c3ccccc3)c3ccccc3)nnc2n1 (stereo unspecified)	none
CCOC(=O)c1oc2cc(O)c(CC)cc2c(=O)c1-c1ccc2c(c1)OCCO2	Dicer processing 4.5
CCCCOC(=O)CCCN1C(=O)S/C(=C/c2ccc(OC)cc2)C1=S	none
CCOC(=O)c1cnc2ccc(OCC)cc2c1Cl	none
CCCCCC1(C(=O)OCC)CC(C)(c2csc(N)n2)OC1=O (stereo unspecified)	none
CCCC(=O)N(c1ccc2oc(=O)sc2c1)S(=O)(=O)c1ccc(OCC)cc1	none
CCSCCOC(=O)C1=C(C)NC2=C(C(=O)CC(C)(C)C2)C1c1ccccc1Br (stereo unspecified)	none
C=CCOC(=O)C1=C(C)NC2=C(C(=O)CCC2)C1c1cccc(Br)c1 (stereo unspecified)	none
Cn1ncc2c(Sc3cccc4ccccc34)ncnc21	none
Cc1ccc(-c2nc(NC(=O)CSc3nnc4ccccn34)ns2)cc1	none
O=C(O)c1cccnc1C(=O)N1CCc2c([nH]c3ccccc23)C1C(F)(F)F (stereo unspecified)	none
C/C(=N\OC(=O)c1ccc(Cl)c(Cl)c1)c1ccc(F)c(F)c1	none
Nc1nc2c(c(=O)[nH]1)C(c1ccccc1)CC(=O)N2 (stereo unspecified)	none
FC(F)(F)c1cnc(NCCNc2cnc3ccccc3n2)c(Cl)c1	none
COc1nccnc1NS(=O)(=O)c1ccc(NCc2cc(Cl)ccc2O)cc1	Dicer processing 3.7
CC1=C(C(=O)Nc2ccc(F)cc2F)C(c2ccc3c(c2)OCO3)C2=C(CC(C)(C)CC2=O)N1 (stereo unspecified)	Dicer processing 3.07
Cc1nc2c(cnn2-c2ccccc2)c(=O)o1	none
CCOC(=O)c1sc(N2C(=O)c3oc4ccccc4c(=O)c3C2c2ccc(C)cc2)nc1C (stereo unspecified)	none
CCOC(=O)CSc1nc(C)c2ccccc2n1	none
Cc1ccc(NC(=O)Nc2ccc(C(F)(F)F)cc2)cc1NS(C)(=O)=O	Dicer processing 6.3
Nc1ccccc1Sc1nccc(C(F)(F)F)n1	none
COc1cccc2c1OC(CCSC)N1N=C(c3cc(C)ccc3O)CC21 (stereo unspecified)	none
O=C(CSc1ncnc2sc3c(c12)CCC3)Nc1ccc2c(c1)OCCO2	none
CCN(CC)c1ccc(C2C(C(=O)OCC3CCCO3)=C(C)NC3=C2C(=O)CCC3)cc1 (stereo unspecified)	none
CCOC(=O)c1c(C)c(C#N)c(-n2cccc2)n1-c1ccc(C)cc1	none
Clc1cc(Cl)c(N/N=C2\CCCc3occc32)c(Cl)c1	none
N#Cc1cnc(N(Cc2ccccc2)Cc2ccccc2)nc1N	none
COc1ccc(C2Nc3c(C)cc(C)cc3-c3cc(C)nn32)c(OC)c1 (stereo unspecified)	Dicer processing 3.6
Cc1cc(C)c(N=C(NN)N(C)C)cc1C	none
CCC(C)OC(=O)COc1ccc2c(=O)c(Oc3ccc(OC)cc3)coc2c1 (stereo unspecified)	none
CC(C)(C)NNC(=S)Nc1cccc(C(F)(F)F)c1	none
COc1ccc(CNc2nc(-c3cccs3)c(C#N)c(=O)n2C)cc1	none
Cc1cccc(-c2nnc(N)s2)c1	Dicer processing 4.4
CCCc1nn(-c2ccc(Cl)cc2)cc1C(=O)Nc1ccc(Cl)cc1	none
Cc1ccc(Cl)c2c1NC(=O)C2(O)CC(=O)c1ccccc1 (stereo unspecified)	none
N#C/C(=C\N1CCc2ccccc2C1)C(=O)c1cccs1	none
O=C(O)C1CC(=O)N(CCc2cccs2)C1 (stereo unspecified)	none
Clc1ccc(N=Cc2c(-c3ccccc3)nc3n2CCS3)cc1	Dicer processing 3.87
Cc1c(Cc2ccccc2)c(-n2ccnc2C)n2c(nc3ccccc32)c1C#N	none
O=C(O)CCCC(=O)Nc1ccc(Br)cn1	none
O=C1/C(=C/c2cccs2)COC/C1=C\c1cccs1	Dicer processing 4.2
COc1ccc(-c2nc3c4c5c(sc4ncn3n2)C(C)(C)NC(C)(C)C5)cc1OC	none
CN(C)C(=S)Oc1ccc2c(C(F)(F)F)cc(=O)oc2c1	none
NS(=O)(=O)c1ccc(NC(=O)CCCC(=O)O)cc1	none
COc1ccccc1C(O)c1cnc(C(C)C)n1C (stereo unspecified)	none
CCc1c(C)nc2ccc(Br)cc2c1SCCC(=O)O	Dicer processing 3.16
Cc1c(CNC(=O)c2nn3c(c2Cl)NC(c2cccs2)CC3C(F)(F)F)cnn1C (stereo unspecified)	none
COc1cccc(C(Nc2cc(C)ccn2)c2ccc3cccnc3c2O)c1 (stereo unspecified)	none
CC(=O)N1CCc2cc(S(=O)(=O)N=S(C)(=O)c3ccc(C)cc3)ccc21 (stereo unspecified)	none
CSc1ccc(C2C(C(=O)OCCOc3ccccc3)=C(C)NC3=C2C(=O)CC(C)(C)C3)cc1 (stereo unspecified)	none
CSc1cc(=O)c2ccccc2s1	none
COC(=O)c1sc(C(C)(C)C)cc1NC(=O)NC(=O)c1ccccc1Cl	none

From PubChem
